Assay results published in PubChem BioAssay (EPA / NIEHS).
Activity calls are given as the source filed them. The calls were made as follows: active = hit-call score of the fitted dose curve at least 0.9, where 1 is the maximum; inactive = score below 0.9.

Legend:
Details in all cases: mRNA level, 48 h; actives raise or lower the signal
[1] = read-out: Lipase C (LIPC), LIPC (gene 3990); assay: LTEA_HepaRG_LIPC: Life Technologies and Expression Analysis (LTEA) Assay for Lipase C (LIPC) using HepaRG (AID 2283514)
Method in brief: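 In this multiplexed gene-expression screen, human HepaRG cultures received test chemicals for 48 h across eight concentrations with 100 uM highest, in duplicate. Values reflect LIPC mRNA induction or suppression versus DMSO vehicle, from normalized qRT-PCR.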

[2] = read-out: Lipoprotein lipase (LPL), LPL (gene 4023); assay: LTEA_HepaRG_LPL: Life Technologies and Expression Analysis (LTEA) Assay for Lipoprotein lipase (LPL) using HepaRG (AID 2283515)
Method in brief: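 Concentration-response testing used half-log steps from 100 uM in 0.5% DMSO on human HepaRG cells, 48 h, duplicate wells. Phenobarbital 1 mM served as induction control; LPL mRNA was normalized to ACTB, GAPDH, POLR2A.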

[3] = read-out: MicroRNA 122 (MIR122), gene 406906; assay: LTEA_HepaRG_MIR122: Life Technologies and Expression Analysis (LTEA) Assay for MicroRNA 122 (MIR122) using HepaRG (AID 2283516); also: the transcript read is the microRNA miR-122
Method in brief: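 Human liver HepaRG cultures receive test chemicals for 48 h at eight half-log concentrations from 100 uM. Expression is quantified by qRT-PCR with ACTB/GAPDH/POLR2A normalization and fitted bidirectionally against 0.5% DMSO.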

[4] = read-out: matrix metalloproteinase-10 (MMP10), MMP10 (gene 4319); assay: LTEA_HepaRG_MMP10: Life Technologies and Expression Analysis (LTEA) Assay for matrix metalloproteinase-10 (MMP10) using HepaRG (AID 2283517)
Method in brief: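 In differentiated HepaRG cultures kept in 0.5% DMSO, test chemicals act for 48 h over an eight-point range with a top dose of 100 uM. Expression is then quantified by TaqMan RT-PCR against ACTB, GAPDH and POLR2A.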

[5] = read-out: MYC, MYC (gene 4609); assay: LTEA_HepaRG_MYC: Life Technologies and Expression Analysis (LTEA) Assay for MYC using HepaRG (AID 2283518)
Method in brief: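 Cells are thawed, plated and cultured 48 h, then treated for 48 h with test chemicals (eight half-log concentrations from 100 uM, 0.5% DMSO vehicle). RNA is isolated and MYC expression quantified by qRT-PCR against three housekeeping genes.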

[6] = read-out: matrix metalloproteinase-3 (MMP3), MMP3 (gene 4314); assay: LTEA_HepaRG_MMP3: Life Technologies and Expression Analysis (LTEA) Assay for matrix metalloproteinase-3 (MMP3) using HepaRG (AID 2283519)
Method in brief: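 Human liver HepaRG cultures received chemicals (top concentration 100 uM, 0.5% DMSO) for 48 h in duplicate. MMP3 mRNA induction or loss was then assessed via TaqMan qRT-PCR with housekeeping-gene normalisation.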

[7] = read-out: Paternally Expressed 10 (PEG10), PEG10 (gene 23089); assay: LTEA_HepaRG_PEG10: Life Technologies and Expression Analysis (LTEA) Assay for Paternally Expressed 10 (PEG10) using HepaRG (AID 2283520);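 as to AC50: PEG10 transcript by qRT-PCR normalised to ACTB GAPDH and POLR2A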
Method in brief: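 Human HepaRG cultures are dosed for 48 h across an eight-point half-log series starting at 100 uM, with 0.5% DMSO as vehicle and baseline. Gain or loss of PEG10 transcript is measured by qRT-PCR and fitted in both directions.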

[8] = read-out: Nuclear factor NF-kappa-B p105 subunit (Homo sapiens) (UniProt P19838); assay: LTEA_HepaRG_NFKB1: Life Technologies and Expression Analysis (LTEA) Assay for Nuclear Factor Kappa B Subunit 1 (NFKB1) using HepaRG (AID 2283521);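 also: TaqMan qRT-PCR transcript normalised to ACTB GAPDH and POLR2A housekeeping genes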
Method in brief: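 Differentiated human HepaRG cells in serum-free induction medium with 0.5% DMSO were exposed for 48 h to eight half-log concentrations, top 100 uM, in duplicate. NFKB1 mRNA measured by Fluidigm TaqMan qRT-PCR, normalised to ACTB, GAPDH and POLR2A; bidirectional fit versus DMSO.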

[9] = read-out: Protein phosphatase 2A (PPP2R4), PTPA (gene 5524); assay: LTEA_HepaRG_PPP2R4: Life Technologies and Expression Analysis (LTEA) Assay for Protein phosphatase 2A (PPP2R4) using HepaRG (AID 2283522)
Method in brief: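 Cells were plated, cultured 48 h, switched to serum-free induction medium, then dosed for 48 h (8 points, max 100 uM, 0.5% DMSO). RNA was isolated and PPP2R4 expression measured by TaqMan qRT-PCR.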

[10] = read-out: Phosphatase and tensin (PTEN), PTEN (gene 5728); assay: LTEA_HepaRG_PTEN: Life Technologies and Expression Analysis (LTEA) Assay for Phosphatase and tensin (PTEN) using HepaRG (AID 2283523)
Method in brief: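 Expression of PTEN is quantified in the human liver line HepaRG following two days of dosing (top concentration 100 uM, half-log dilutions, 0.5% DMSO). Values derive from bidirectional curve fitting relative to DMSO controls.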

[11] = read-out: solute carrier (SLC22A1), SLC22A1 (gene 6580); assay: LTEA_HepaRG_SLC22A1: Life Technologies and Expression Analysis (LTEA) Assay for solute carrier (SLC22A1) using HepaRG (AID 2283524);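 as to AC50: TaqMan qRT-PCR normalized to ACTB GAPDH and POLR2A housekeeping genes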
Method in brief: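 Transcript induction or suppression of SLC22A1 in human HepaRG cultures is scored after 48 h chemical treatment, with DMSO (0.5%) as baseline for bidirectional fitting. Concentrations span eight half-log points topping at 100 uM.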

[12] = read-out: Pyruvate Dehydrogenase Kinase 4 (PDK4), PDK4 (gene 5166); assay: LTEA_HepaRG_PDK4: Life Technologies and Expression Analysis (LTEA) Assay for Pyruvate Dehydrogenase Kinase 4 (PDK4) using HepaRG (AID 2283525)
Method in brief: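 Eight-point, half-log concentration series (max 100 uM, 0.5% DMSO) applied to differentiated HepaRG cells for 48 h in duplicate. Endpoint: PDK4 mRNA induction or repression by qRT-PCR against DMSO baseline.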

[13] = read-out: NAD(P)H dehydrogenase [quinone] 1 (NQO1), NQO1 (gene 1728); assay: LTEA_HepaRG_NQO1: Life Technologies and Expression Analysis (LTEA) Assay for NAD(P)H dehydrogenase [quinone] 1 (NQO1) using HepaRG (AID 2283526)
Method in brief: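 Transcript induction or suppression is quantified by qRT-PCR in human HepaRG liver cells dosed for 48 hours. Eight half-log concentrations topping at 100 uM are used, with 0.5% DMSO as vehicle and baseline.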

[14] = read-out: Nuclear factor erythroid 2-related factor 2 (Homo sapiens) (UniProt Q16236); assay: LTEA_HepaRG_NFE2L2: Life Technologies and Expression Analysis (LTEA) Assay for Nuclear factor erythroid 2-related factor 2 (NFE2L2) Transcription Factor using HepaRG (AID 2283527)
Method in brief: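 Human liver HepaRG line treated in duplicate for 48 h with an eight-point series topping at 100 uM. Gene expression of NFE2L2 by qRT-PCR, bidirectionally fitted against the vehicle control.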

[15] = read-out: Signal transducer and activator of transcription 3 (Homo sapiens) (UniProt P40763); assay: LTEA_HepaRG_STAT3: Life Technologies and Expression Analysis (LTEA) Assay for Signal transducer and activator of transcription (STAT3) using HepaRG (AID 2283529)
Method in brief: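 In this transcriptional endpoint, HepaRG cultures receive test chemicals at up to 100 uM for 48 h, tested in duplicate. STAT3 mRNA is normalized to ACTB, GAPDH and POLR2A.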

[16] = read-out: solute carrier (SLCO1B1), SLCO1B1 (gene 10599); assay: LTEA_HepaRG_SLCO1B1: Life Technologies and Expression Analysis (LTEA) Assay for solute carrier (SLCO1B1) using HepaRG (AID 2283530)
Method in brief: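 Gain or loss of SLCO1B1 mRNA is fitted against the 0.5% DMSO vehicle in human HepaRG liver cells treated 48 h at up to 100 uM in half-log steps. Expression comes from qRT-PCR normalized to endogenous controls.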

[17] = read-out: Transforming Growth Factor (TGFA), TGFA (gene 7039); assay: LTEA_HepaRG_TGFA: Life Technologies and Expression Analysis (LTEA) Assay for Transforming Growth Factor (TGFA) using HepaRG (AID 2283532)
Method in brief: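 Gene expression of TGFA was quantified by qRT-PCR after human HepaRG cells were treated for 48 h with test chemicals (eight concentrations, highest 100 uM, 0.5% DMSO). Activity in either direction was fitted relative to DMSO.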

[18] = read-out: Transforming Growth Factor (TGFB1), TGFB1 (gene 7040); assay: LTEA_HepaRG_TGFB1: Life Technologies and Expression Analysis (LTEA) Assay for Transforming Growth Factor (TGFB1) Transporter using HepaRG (AID 2283533)
Method in brief: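 Expression change of TGFB1 in human HepaRG cells is measured after a 48 h chemical exposure, up to 100 uM in 0.5% DMSO vehicle. Curves are fitted in both directions relative to the DMSO baseline.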

[19] = read-out: TIMP1, TIMP1 (gene 7076); assay: LTEA_HepaRG_TIMP1: Life Technologies and Expression Analysis (LTEA) Assay for TIMP1 using HepaRG (AID 2283534)
Method in brief: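 We dosed human liver HepaRG cultures for 48 hours with up to 100 uM test chemical and measured TIMP1 expression by qRT-PCR. Activity in either direction is fitted relative to the 0.5% DMSO vehicle.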

[20] = read-out: Tumor necrosis factor receptor 1 (TNFRSF1A), TNFRSF1A (gene 7132); assay: LTEA_HepaRG_TNFRSF1A: Life Technologies and Expression Analysis (LTEA) Assay for Tumor necrosis factor receptor 1 (TNFRSF1A) using HepaRG (AID 2283535)
Method in brief: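 Expression of TNFRSF1A in human HepaRG liver cells was measured by qRT-PCR 48 h after chemical dosing (maximum 100 uM). Bidirectional curve fitting used 0.5% DMSO as baseline.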

Measured: AC50

Chain of Signal transducer and activator of transcription 3 (Homo sapiens) (P40763 whole entry, looked up): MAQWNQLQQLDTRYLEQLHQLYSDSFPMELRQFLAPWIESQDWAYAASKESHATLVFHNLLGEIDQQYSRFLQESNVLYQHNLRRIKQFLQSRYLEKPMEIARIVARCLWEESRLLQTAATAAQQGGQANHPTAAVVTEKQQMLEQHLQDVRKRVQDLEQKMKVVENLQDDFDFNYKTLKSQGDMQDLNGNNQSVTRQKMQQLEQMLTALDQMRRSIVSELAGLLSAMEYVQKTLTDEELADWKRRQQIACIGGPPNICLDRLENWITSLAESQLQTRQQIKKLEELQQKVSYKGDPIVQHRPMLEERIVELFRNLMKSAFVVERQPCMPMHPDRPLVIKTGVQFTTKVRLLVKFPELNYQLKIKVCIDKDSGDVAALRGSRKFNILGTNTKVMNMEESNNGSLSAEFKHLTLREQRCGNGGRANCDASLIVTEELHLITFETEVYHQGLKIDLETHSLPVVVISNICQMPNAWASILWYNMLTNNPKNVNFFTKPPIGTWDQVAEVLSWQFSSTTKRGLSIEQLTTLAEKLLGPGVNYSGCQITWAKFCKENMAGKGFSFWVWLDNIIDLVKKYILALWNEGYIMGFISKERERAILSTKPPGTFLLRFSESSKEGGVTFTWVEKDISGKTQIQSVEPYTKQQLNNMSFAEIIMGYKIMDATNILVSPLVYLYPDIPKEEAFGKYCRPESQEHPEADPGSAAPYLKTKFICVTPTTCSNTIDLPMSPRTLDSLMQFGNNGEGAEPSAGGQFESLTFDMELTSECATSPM
Chain of Nuclear factor erythroid 2-related factor 2 (Homo sapiens) (Q16236 whole entry, looked up): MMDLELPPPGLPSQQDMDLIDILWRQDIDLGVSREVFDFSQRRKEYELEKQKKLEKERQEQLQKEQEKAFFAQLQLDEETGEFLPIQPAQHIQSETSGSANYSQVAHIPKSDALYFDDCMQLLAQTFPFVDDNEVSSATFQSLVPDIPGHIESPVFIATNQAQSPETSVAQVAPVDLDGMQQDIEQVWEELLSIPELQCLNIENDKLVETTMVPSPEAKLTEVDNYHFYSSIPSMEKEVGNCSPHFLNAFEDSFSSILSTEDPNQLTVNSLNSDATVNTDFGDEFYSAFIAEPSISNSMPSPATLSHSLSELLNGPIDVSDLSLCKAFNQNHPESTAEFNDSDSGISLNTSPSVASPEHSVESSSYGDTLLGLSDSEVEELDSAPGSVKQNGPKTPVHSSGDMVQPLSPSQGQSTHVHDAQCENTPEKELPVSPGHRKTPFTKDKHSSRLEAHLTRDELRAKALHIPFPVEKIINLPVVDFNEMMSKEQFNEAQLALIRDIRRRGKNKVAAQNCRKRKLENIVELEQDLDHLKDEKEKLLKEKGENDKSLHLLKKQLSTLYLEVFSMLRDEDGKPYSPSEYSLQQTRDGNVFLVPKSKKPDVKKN
Chain of Nuclear factor NF-kappa-B p105 subunit (Homo sapiens) (P19838 whole entry, looked up): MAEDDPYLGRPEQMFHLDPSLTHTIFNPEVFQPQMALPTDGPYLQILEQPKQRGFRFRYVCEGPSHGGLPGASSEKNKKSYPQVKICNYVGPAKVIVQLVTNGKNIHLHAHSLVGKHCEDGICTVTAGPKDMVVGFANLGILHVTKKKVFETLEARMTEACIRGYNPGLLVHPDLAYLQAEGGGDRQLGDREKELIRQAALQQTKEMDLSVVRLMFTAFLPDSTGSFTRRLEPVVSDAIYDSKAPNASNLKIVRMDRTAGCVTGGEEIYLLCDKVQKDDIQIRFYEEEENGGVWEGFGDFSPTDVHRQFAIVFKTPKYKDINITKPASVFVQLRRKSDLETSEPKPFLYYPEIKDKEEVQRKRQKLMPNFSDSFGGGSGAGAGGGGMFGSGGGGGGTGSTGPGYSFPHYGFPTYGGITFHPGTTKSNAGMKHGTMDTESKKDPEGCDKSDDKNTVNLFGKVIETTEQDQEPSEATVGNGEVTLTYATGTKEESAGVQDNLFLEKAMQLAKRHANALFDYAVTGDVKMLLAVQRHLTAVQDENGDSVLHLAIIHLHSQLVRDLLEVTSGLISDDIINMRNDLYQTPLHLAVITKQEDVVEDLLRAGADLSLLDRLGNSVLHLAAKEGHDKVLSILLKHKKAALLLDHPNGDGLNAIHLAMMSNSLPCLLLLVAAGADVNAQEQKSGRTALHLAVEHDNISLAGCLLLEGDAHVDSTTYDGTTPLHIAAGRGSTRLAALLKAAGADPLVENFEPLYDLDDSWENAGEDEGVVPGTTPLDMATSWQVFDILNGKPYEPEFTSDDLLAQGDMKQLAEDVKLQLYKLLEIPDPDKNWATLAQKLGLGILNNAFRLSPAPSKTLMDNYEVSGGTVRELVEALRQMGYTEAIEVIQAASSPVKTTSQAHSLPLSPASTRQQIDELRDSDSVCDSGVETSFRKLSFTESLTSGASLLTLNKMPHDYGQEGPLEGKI

NC(=O)O
inactive: all assays above

C[C@]12CCC(=O)C[C@@H]1CC[C@@H]1[C@@H]2CC[C@]2(C)[C@@H](O)CC[C@@H]12
active: [7] 50 µM
inactive: all other assays above

CCC(C)(C)c1ccc(O)c(C(C)(C)CC)c1
inactive: all assays above

O=C(Nc1ccc2[nH]ccc2c1)c1cc2cc(F)ccc2n1Cc1cccc(F)c1
inactive: [6] | [8] | [9] | [10] | [13] | [15] | [18] | [20]
active: [1] 59.7 µM | [2] 19.9 µM | [3] 24.9 µM | [4] 29 µM | [5] 15.7 µM | [7] 50 µM | [11] 39.5 µM | [12] 89.3 µM | [14] 47.1 µM | [16] 36.1 µM | [17] 29.3 µM | [19] 81.9 µM
